Measured values reported in PubChem BioAssay (Tox21).
Values joined by “and” are separate entries in the source; they are usually repeats but may differ in a detail not shown here. Identical values can stand only once. Records with an inconclusive call do not appear. Where a call stands in place of a potency, no number is given. Some compounds were tested as several samples or in several runs, with calls that do not always agree. Active and inactive are the calls of the source. Unless noted, calls come from the whole dose curve; as a rule, active = well fitted curve in the direction sought with a large enough effect in the repeat runs; inconclusive = weak or mixed curves; inactive = no such curve, though single readings can be large; an effect the other way counts as inactive or inconclusive.

Tested on: not listed separately
Test: qHTS assay for identifying genotoxic compounds that show differential cytotoxicity against isogenic chicken DT40 cell lines with known DNA damage response pathways - Rad54/Ku70 mutant cell line (AID 743015); note: nearly all actives have a fitted effect of over 60% in size; note: potency is the fitted concentration of half-maximal effect
Conditions: DT40 Rad54/Ku70 mutant viability, CellTiter-Glo, 40 h; series mostly up to 66.8 µM

SMILES | Potency
CCSC(=O)N1CCCCCC1 | inactive
CC(C)(C)C(=O)CCl | inactive
C=C(C)C(=O)OCC(CC)CCCC (stereo unspecified) | inactive
CC[N+](=O)[O-] | inactive
O=C(O)Cc1ccccc1 | inactive
COP(=S)(OC)Oc1ccc(SC)c(C)c1 | inactive and 61.1 µM (active)
Nc1nc(N)nc(NC2CC2)n1 | inactive and 61.1 µM (active)
CCNc1nc(Cl)nc(NC(C)C)n1 | inactive
Nc1ccc(N)cc1 | 26.6 µM (active) and 21.8 µM (active)
Cc1ccc(O)c(C)c1 | inactive
CN(C)C(=O)C(c1ccccc1)c1ccccc1 | inactive
C/C=C/c1ccc2c(c1)OCO2 | inactive
Sc1ccccc1 | inactive
Oc1c(Br)cc(Br)cc1Br | inactive
OCCCCO | inactive
Cc1cc(Cl)ccc1OC(C)C(=O)O (stereo unspecified) | inactive

SMILES | Potency
Nc1cccc(Cl)c1 | inactive
Nc1cc(Cl)cc(Cl)c1 | inactive
CNC(=O)O/N=C/C(C)(C)S(C)(=O)=O | inactive
CN(C)C(=O)Nc1cccc(C(F)(F)F)c1 | inactive
c1ccc2c(c1)CCCC2 | inactive
C[C@]12CC[C@H](O)CC1=CC[C@@H]1[C@@H]2CC[C@]2(C)C(=O)CC[C@@H]12 | 29.8 µM (active) and 61.2 µM (active) and 54.5 µM (active)
CN1C(=O)CCS(=O)(=O)C1c1ccc(Cl)cc1 (stereo unspecified) | inactive
N#Cc1ccccn1 | inactive
OCC(O)CCl (stereo unspecified) | inactive
Cc1ccc(N=C=O)cc1N=C=O | 62.7 µM (active) and inactive
C[C@H]1C(=O)O[C@@H]2CCN3CC=C(COC(=O)[C@](C)(O)[C@]1(C)O)[C@H]23 | inactive and 38.6 µM (active)
CNC(=O)Oc1cccc2ccccc12 | inactive
CN(C)CCC#N | inactive
Nc1ncc([N+](=O)[O-])s1 | inactive
C=CCN=C=S | inactive

Tested on: not listed separately
Test: qHTS assay to identify small molecule antagonists of the androgen receptor (AR) signaling pathway - cell viability counter screen (AID 743033; note: nearly all actives have a fitted effect of over 45% in size)
Conditions: AR-bla HEK293 viability, CellTiter-Glo luminescence, 16 h; series mostly up to 58.5 µM

SMILES | outcome
CCSC(=O)N1CCCCCC1 | inactive
CC(C)(C)C(=O)CCl | inactive
C=C(C)C(=O)OCC(CC)CCCC (stereo unspecified) | inactive
CC[N+](=O)[O-] | inactive
O=C(O)Cc1ccccc1 | inactive
COP(=S)(OC)Oc1ccc(SC)c(C)c1 | inactive
Nc1nc(N)nc(NC2CC2)n1 | inactive
CCNc1nc(Cl)nc(NC(C)C)n1 | inactive
Nc1ccc(N)cc1 | inactive
Cc1ccc(O)c(C)c1 | inactive
CN(C)C(=O)C(c1ccccc1)c1ccccc1 | inactive
C/C=C/c1ccc2c(c1)OCO2 | inactive
Sc1ccccc1 | inactive
Oc1c(Br)cc(Br)cc1Br | inactive
OCCCCO | inactive
Cc1cc(Cl)ccc1OC(C)C(=O)O (stereo unspecified) | inactive

SMILES | outcome
Nc1cccc(Cl)c1 | inactive
Nc1cc(Cl)cc(Cl)c1 | inactive
CNC(=O)O/N=C/C(C)(C)S(C)(=O)=O | inactive
CN(C)C(=O)Nc1cccc(C(F)(F)F)c1 | inactive
c1ccc2c(c1)CCCC2 | inactive
C[C@]12CC[C@H](O)CC1=CC[C@@H]1[C@@H]2CC[C@]2(C)C(=O)CC[C@@H]12 | inactive
CN1C(=O)CCS(=O)(=O)C1c1ccc(Cl)cc1 (stereo unspecified) | inactive
N#Cc1ccccn1 | inactive
OCC(O)CCl (stereo unspecified) | inactive
Cc1ccc(N=C=O)cc1N=C=O | inactive
C[C@H]1C(=O)O[C@@H]2CCN3CC=C(COC(=O)[C@](C)(O)[C@]1(C)O)[C@H]23 | inactive
CNC(=O)Oc1cccc2ccccc12 | inactive
CN(C)CCC#N | inactive
Nc1ncc([N+](=O)[O-])s1 | inactive
C=CCN=C=S | inactive

Biological target: Androgen receptor (Homo sapiens) (UniProt P10275)
Test: qHTS assay to identify small molecule antagonists of the androgen receptor (AR) signaling pathway (AID 743035; active = well fitted inhibition curve with a large enough effect in the signal ratio in the repeat runs, not every such curve was filed as active; the % refers to the signal ratio)
Conditions: HEK293 AR-UAS-bla, R1881-stimulated, beta-lactamase FRET, 16 h; series mostly up to 58.5 µM
Summary of the method: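 Reporter HEK293 cells were exposed to compounds and R1881 overnight (16 h, 37C); beta-lactamase activity was then quantified by FRET fluorescence.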

Androgen receptor (Homo sapiens), sequence (P10275 whole entry, looked up): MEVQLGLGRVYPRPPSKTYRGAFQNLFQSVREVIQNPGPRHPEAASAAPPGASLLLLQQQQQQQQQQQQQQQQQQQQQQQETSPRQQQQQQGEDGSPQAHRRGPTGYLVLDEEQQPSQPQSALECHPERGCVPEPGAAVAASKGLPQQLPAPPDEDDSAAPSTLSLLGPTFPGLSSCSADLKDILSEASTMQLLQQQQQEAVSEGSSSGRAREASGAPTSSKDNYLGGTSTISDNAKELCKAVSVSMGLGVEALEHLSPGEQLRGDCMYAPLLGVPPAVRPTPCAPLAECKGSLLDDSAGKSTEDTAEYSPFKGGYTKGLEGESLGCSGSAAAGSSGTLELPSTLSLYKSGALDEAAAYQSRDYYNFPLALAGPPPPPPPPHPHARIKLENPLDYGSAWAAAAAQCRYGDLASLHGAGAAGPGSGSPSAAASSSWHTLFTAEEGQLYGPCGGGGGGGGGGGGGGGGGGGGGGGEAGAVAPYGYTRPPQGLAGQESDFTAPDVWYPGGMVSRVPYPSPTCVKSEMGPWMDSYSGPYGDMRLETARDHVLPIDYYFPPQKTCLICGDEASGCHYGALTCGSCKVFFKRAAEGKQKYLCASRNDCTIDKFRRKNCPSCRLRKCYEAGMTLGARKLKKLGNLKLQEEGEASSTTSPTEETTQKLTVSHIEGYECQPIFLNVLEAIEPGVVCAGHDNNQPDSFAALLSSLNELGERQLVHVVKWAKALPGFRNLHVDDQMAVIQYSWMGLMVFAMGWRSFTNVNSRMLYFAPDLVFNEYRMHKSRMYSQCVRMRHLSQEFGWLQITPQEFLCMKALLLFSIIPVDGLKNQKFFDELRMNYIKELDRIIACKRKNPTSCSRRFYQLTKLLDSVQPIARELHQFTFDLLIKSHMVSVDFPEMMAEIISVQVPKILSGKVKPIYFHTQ

SMILES | Potency
CC(C)(C)C(=O)CCl | inactive
CNC(=O)O/N=C/C(C)(C)S(C)(=O)=O | inactive
c1ccc2c(c1)CCCC2 | inactive

Biological target: Androgen receptor (Homo sapiens) (UniProt P10275)
Test: qHTS assay to identify small molecule agonists of the androgen receptor (AR) signaling pathway (AID 743036; active = well fitted activation curve with a large enough effect in the signal ratio in the repeat runs, with a control signal flat, not every such curve was filed as active; the % refers to the signal ratio)
Conditions: HEK293 AR-UAS-bla GripTite, beta-lactamase FRET ratio, 16 h; series mostly up to 62.4 µM
Summary of the method: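 Cell-based FRET reporter assay: HEK293 line with a UAS-beta-lactamase construct, compounds added in DMSO, 16 h exposure at 37C, then 2 h substrate step at room temperature and fluorescence intensity read.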

SMILES | outcome
CC(C)(C)C(=O)CCl | inactive
CNC(=O)O/N=C/C(C)(C)S(C)(=O)=O | inactive
c1ccc2c(c1)CCCC2 | inactive

Biological target: Androgen receptor (Homo sapiens) (UniProt P10275)
Test: qHTS assay to identify small molecule agonists of the androgen receptor (AR) signaling pathway using the MDA cell line (AID 743040; note: nearly all actives have a fitted effect of over 20% in size)
Conditions: MDA-kb2 AR-luc cells, MMTV luciferase, 16 h, stronger effect = higher value; series mostly up to 70.3 µM
Summary of the method: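 Stable MMTV-luciferase reporter in MDA-kb2 cells; note the promoter carries GR as well as AR response elements. 16 h compound treatment, 37C, 0% CO2; ONE-Glo luminescence endpoint.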

SMILES | outcome
CC(C)(C)C(=O)CCl | inactive
CNC(=O)O/N=C/C(C)(C)S(C)(=O)=O | inactive
c1ccc2c(c1)CCCC2 | inactive

Tested on: not listed separately
Test: qHTS assay to identify small molecule antagonists of the androgen receptor (AR) signaling pathway using the MDA cell line - cell viability counter screen (AID 743041; note: nearly all actives have a fitted effect of over 45% in size)
Conditions: MDA-kb2 viability, CellTiter-Fluor, 16 h, cells co-treated with R1881 androgen agonist; series mostly up to 70.3 µM
Summary of the method: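 Using the breast carcinoma line MDA-kb2 AR-luc, test chemicals were co-incubated with R1881 for 16 h; CellTiter-Fluor reagent, added at 15.5 h, provided a fluorescence measure of live cells.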

SMILES | outcome
CCSC(=O)N1CCCCCC1 | inactive
CC(C)(C)C(=O)CCl | inactive
C=C(C)C(=O)OCC(CC)CCCC (stereo unspecified) | inactive
CC[N+](=O)[O-] | inactive
Nc1nc(N)nc(NC2CC2)n1 | inactive
CCNc1nc(Cl)nc(NC(C)C)n1 | inactive
CN(C)C(=O)C(c1ccccc1)c1ccccc1 | inactive
C/C=C/c1ccc2c(c1)OCO2 | inactive
Oc1c(Br)cc(Br)cc1Br | inactive
Nc1cccc(Cl)c1 | inactive
Nc1cc(Cl)cc(Cl)c1 | inactive
CNC(=O)O/N=C/C(C)(C)S(C)(=O)=O | inactive
CN(C)C(=O)Nc1cccc(C(F)(F)F)c1 | inactive
c1ccc2c(c1)CCCC2 | inactive
C[C@]12CC[C@H](O)CC1=CC[C@@H]1[C@@H]2CC[C@]2(C)C(=O)CC[C@@H]12 | inactive
CN1C(=O)CCS(=O)(=O)C1c1ccc(Cl)cc1 (stereo unspecified) | inactive
N#Cc1ccccn1 | inactive
CN(C)CCC#N | inactive
Nc1ncc([N+](=O)[O-])s1 | inactive
C=CCN=C=S | inactive
